The values that follow come from PubChem BioAssay (NCATS).

Test [1] in a line: Identifying Small Molecule Inhibitors of Pancreatic Cancer Stem Cells (Panc1, Adherent) (AID 1259362). Further: potency means the concentration at half of the fitted maximal effect. The settings on record: Potency: viability. The method, boiled down: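 Spheroids grown 14 days in stem cell media on hydrogel-coated nonadherent plates; 2D lines seeded directly. Compounds added after 4 h attachment, 48 h at 37C, 5% CO2; CellTiter-Glo luminescence normalized to DMSO (no inhibition) and no-cell wells (full inhibition).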

A short description of test [2]: P-glycoprotein substrates identified in KB-8-5-11 adenocarcinoma cell line, qHTS therapeutic library screen (AID 1346987). Further: nearly all actives have a fitted effect of over 65% in size. Further: potency means the concentration at half of the fitted maximal effect. On activity change, negative = cytotoxicity: series mostly up to about 44 µM; on the % scale 0 is the no-effect control and ±100 the full control effect. The method, boiled down: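 KB-8-5-11, a colchicine-selected P-gp-overexpressing KB-3-1 subline, was grown without colchicine for the assay. Cells were seeded at 500 cells/well, dosed in concentration-response and incubated 72 h at 37 degree C, 5% CO2. Viability was read by CellTiter-Glo luminescence.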
In general terms: In qHTS, concentration-response curves come from the screen itself.

Test [3] is described as follows: Identifying Small Molecule Inhibitors of Pancreatic Cancer Stem Cells (A278, Adherent) (AID 1259361).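 Further: viability read after 48 h compound exposure; nearly all actives have a fitted effect of over 35% in size.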 The method, boiled down:
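Endpoint: ATP-based luminescence, 48 h drug exposure. Bortezomib at 9.2 uM final as full-kill control; DMSO vehicle as negative control; activity normalized between vehicle and cell-free wells.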

Test [4] in a line: NS1 protein of Zika virus - qHTS assay to identify small molecule inhibitors in human HEK 293 cells (AID 1347053). Further: nearly all actives have a fitted effect of over 55% in size. Further: potency means the concentration at half of the fitted maximal effect. Put shortly:
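Following 20 h seeding, HEK 293 cells took compound, then 1 h later ZIKV MR766 (MOI = 0.5). Incubation ran 24 h at 37 C before TR-FRET detection of NS1; a drop in signal indicates inhibition.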

A short description of test [5]: P-glycoprotein substrates identified in KB-3-1 adenocarcinoma cell line, qHTS therapeutic library screen (AID 1346986). Further: nearly all actives have a fitted effect of over 60% in size.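 Further: potency means the concentration at half of the fitted maximal effect; potency is for cytotoxicity meaning loss of cell viability.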 The method, boiled down: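 KB-3-1 parental and colchicine-selected P-gp-overexpressing KB-8-5-11 cells (colchicine omitted during assay), 500 cells/well, dosed in dose-response for 72 h at 37 °C; CellTiter-Glo luminescence. Cytotoxic: curve class -1.1 to -2.4, max response >50%, AC50 < 10 uM.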

“And” between values parts separate entries of the source, which are not always exact repeats. Equal entries are not always repeated. Records with an inconclusive call do not appear. The source holds several records for some structures; these can differ, active in one and inactive in another. The source made the active and inactive calls. The call rests on the fitted dose curve; in most records, active means well fitted curve in the direction sought with a large enough effect; inconclusive means small, poorly fitted or top-dose-only effect, or another doubt; inactive means no such curve, though single readings can be large; an effect the other way counts as inactive or inconclusive.

On to `O=C(O)c1ccc(O)c2ncc(N3CCOCC3)cc12`, for which the Potency entry in test [1] and in test [2] was “inactive” each time.
As to `CCN(CC)CCCCNc1nc2cc(Cl)c(Cl)cc2nc1-c1ccc(-c2cccs2)s1`, the IC50 (viability decrease) in test [3] is 23.5 µM (active). In test [2], the Potency is 9.35 µM (active). In addition, the Potency result in test [4] is “inactive”.
Take `CCCCn1c(=O)n(Cc2ccccc2F)c(=O)c2[nH]c(Cc3ccc(NC(C)=O)cc3)nc21`: the IC50 (viability decrease) in test [3] is 13.2 µM (active). Besides, the Potency entry in test [2] and in test [4] was “inactive” each time.
For the molecule `CC1(COc2ccc3c(c2)ncn3-c2ccc3cccc(N4CCC(N)CC4)c3n2)COC1`, the Potency in test [5] is 10.3 µM (active).
Take `COc1ccc(CCN(C)CCCOc2ccc(S(=O)(=O)c3[nH]c4ccccc4c3C(C)C)cc2)cc1OC`: the Potency in test [1] is 26.4 µM (active). Besides, the Potency result in test [2] and in test [4] was “inactive” in each case.
As for `CCCCCCCCCCCCCC(=O)N[C@H](CO)[C@H](O)c1ccc([N+](=O)[O-])cc1`, the Potency result in test [1] and in test [2] was “inactive” throughout.
`COc1nc(C)cnc1NS(=O)(=O)c1cccnc1-c1ccc(-c2nnco2)cc1`: the IC50 (viability decrease) result in test [3] is “inactive”. Moreover, the Potency entry in test [1], in test [2] and in test [4] was “inactive” throughout.
For the molecule `OCCn1cc(-c2ccc3c(c2)CCC3=NO)c(-c2ccncc2)n1`, in test [3], the IC50 (viability decrease) was 16.6 µM (active). The Potency entry in test [2] and in test [4] was “inactive” in each case.
Turning to `O=C(Nc1cccc(Cl)c1)Nc1ncc(CCNc2ncnc3ccsc23)s1`, the Potency in test [1] is 18.7 µM (active); in test [2], 1.16 µM (active). Also, the Potency result in test [4] was “inactive”.
As to `CC(O)=C(C#N)C(=O)Nc1ccc(C(F)(F)F)cc1`, in test [3], the IC50 (viability decrease) is 16.6 µM (active). Besides, the Potency entry in test [1] is “inactive”. In test [4], the Potency was 13.2 µM (active).
In the case of `CCOC(=O)[C@@H](N)CCC(=O)N[C@@H](CSCc1ccccc1)C(=O)N[C@@H](C(=O)OCC)c1ccccc1`, the Potency result in test [1] and in test [2] was “inactive” throughout.
With `CC1C(=O)OC2C(O)C34C5CC(C(C)(C)C)C36C(OC(=O)C6O)OC4(C(=O)O5)C12O` (stereo unspecified), the Potency entry in test [5], in test [2] and in test [4] was “inactive” each time.
As to `Cc1cc(C(C)Nc2ccccc2)c2nc(N3CCOCC3)cc(=O)n2c1` (stereo unspecified), the Potency entry in test [5], in test [2] and in test [4] was “inactive” throughout.
Turning to `CN[C@H]1[C@@H](O[C@@H]2[C@H](O[C@@H]3[C@@H](O)[C@@H](O)[C@@H](N=C(N)N)[C@@H](O)[C@@H]3N=C(N)N)O[C@H](C)[C@@]2(O)C=O)O[C@@H](CO)[C@@H](O)[C@H]1O`, in test [5], the outcome is “inactive [at 9.29 µM]”. In test [2], the activity change, negative = cytotoxicity is 9.82% [at 9.29 µM] (inactive). Also, in test [4], the Potency result was “inactive”.
Regarding `O=C(NC[C@H](O)CO)c1ccncc1Nc1ccc(I)cc1F`, the Potency entry in test [5], in test [2] and in test [4] was “inactive” in each case.
For `CC(=O)O[C@]1(C(C)=O)CC[C@H]2[C@@H]3C=C(Cl)C4=CC(=O)[C@@H]5C[C@H]5[C@]4(C)[C@@H]3CC[C@@]21C`, the Potency entry in test [5], in test [2] and in test [4] was “inactive” each time.
Turning to `CN1CCN(c2cccc(Nc3nc4c(-c5ccc(S(C)(=O)=O)cc5)cccn4n3)c2)CC1`, the Potency entry in test [5] is “inactive and 23.1 µM (active)”; in test [2], “inactive and 20.6 µM (active)”.
On to `CN1CCC(COc2cnc(-c3cccc(Cn4nc(-c5cccc(C#N)c5)ccc4=O)c3)nc2)CC1`, for which the Potency entry in test [2] is “inactive and 16.4 µM (active)”.
As for `CCOC(=O)N1CCN([N+]([O-])=NOc2cc(ON=[N+]([O-])N3CCN(C(=O)OCC)CC3)c([N+](=O)[O-])cc2[N+](=O)[O-])CC1`, the Potency result in test [5], in test [2] and in test [4] was “inactive” in each case.
Regarding `CC(C)CN(C[C@@H](O)[C@H](Cc1ccccc1)NC(=O)O[C@H]1CO[C@H]2OCC[C@H]21)S(=O)(=O)c1ccc(N)cc1`, the Potency result in test [5], in test [2] and in test [4] was “inactive” throughout.
As to `CN(C)c1ccc(-c2nc3ncc(Cl)c(N4CCN(CC(=O)Nc5nccs5)CC4)c3[nH]2)cc1`, the Potency result in test [5] and in test [2] was “inactive” each time.
As to `C[C@@H](NC(=O)c1ncnc(N)c1Cl)c1ncc(C(=O)Nc2cc(C(F)(F)F)c(Cl)cn2)s1`, the Potency entry in test [5], in test [2] and in test [4] was “inactive” in each case.
Regarding `O=C(c1ccc(F)c(F)c1Nc1ccc(I)cc1F)N1CC(O)([C@H]2CCCCN2)C1`, the Potency in test [2] was 20.9 µM (active).
Take `CSc1cccc(Nc2ncc3cc(-c4c(Cl)cccc4Cl)c(=O)n(C)c3n2)c1`: the Potency result in test [2] was “inactive and 1.3 µM (active)”.
Regarding `COc1ccc(-c2cc3nccn3c(Nc3ncccc3C(N)=O)n2)cc1OC`, the Potency in test [5] was 6.51 µM (active). For the same molecule, the Potency result in test [4] is “inactive”.
Consider `COc1ccc2ccc(=O)oc2c1CC=C(C)C`, for which the Potency entry in test [2] was “inactive”.
With `CN(C)CCOc1cc(-c2cn[nH]c2)ccc1NC(=O)C1COc2ccccc2O1` (stereo unspecified), in test [2], the Potency result is “inactive”.
Consider `CN[C@@H](C)[C@H]1[C@H](O)C[C@@]2(C)[C@@H]3CC[C@H]4C(C)(C)[C@@H](NC)CC[C@@]45C[C@@]35CC[C@]12C`, for which the outcome in test [5] is “inactive [at 9.29 µM]”. In addition, the Potency entry in test [2] and in test [4] was “inactive” in each case.
On to `C[C@@H]1CCO[C@H]2Cn3cc(C(=O)NCc4ccc(F)cc4F)c(=O)c(O)c3C(=O)N12`, for which the Potency entry in test [2] was “inactive”.
For `O=C(O)CCNc1cc(N2CCc3ccccc3CC2)nc(-c2ccccn2)n1`, the Potency entry in test [5] and in test [2] was “inactive” each time.
Regarding `Cc1cc2c(cc1C1(c3ccc(C(=O)O)cn3)CC1)C(C)(C)CCC2(C)C`, the Potency result in test [5], in test [2] and in test [4] was “inactive” in each case.
In the case of `CCCCCCCCCCCCCCCC(=O)O[C@H]1[C@@H](O)[C@@H](O)[C@@H]([C@H](NC(=O)[C@@H]2C[C@@H](CCC)CN2C)[C@H](C)Cl)O[C@@H]1SC`, the Potency result in test [5], in test [2] and in test [4] was “inactive” each time.
